# Tau fibril FP: qHTS for Inhibitors of Tau Fibril Formation, Fluorescence Polarization; Microtubule-associated protein tau (Homo sapiens), P10636; K18 P301L tau heparin fibrillization, Alexa594 FP, 6 h; Potency, µM (doses to about 57.7 µM), hits mostly inhibitors; 280,000 tested, 0.39% active; AID 1468, 2008; note: nearly all actives have a fitted effect of over 55% in size
#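 Quantitative HTS format: compounds meet 15 uM recombinant K18 P301L tau and Alexa 594-tau tracer in 100 mM sodium acetate pH 7; 20 uM heparin triggers fibrillization at 37 C over 6 hr; FP gives the signal.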
# Coupling enz: qHTS Assay for Inhibitors of Fructose-1,6-bisphosphate Aldolase from Giardia Lamblia: Coupling assay counterscreen. coupling enzyme system counterscreen, AmpLite Red fluorescence. activity change, negative = inhibition, % at 58.2 µM, hits read low. 290,000 tested, 0.67% active. AID 2472, 2010; in the data active = activity change below about -30%
#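 First, compound is pin-transferred into glyceraldehyde-3-phosphate coupling-enzyme reagent at 57.5 uM final and held 10 min at RT. Next, substrate, coupling system and AmpLite Red are added. After 20 min RT, fluorescence (525/598 nm) is read.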
# USP1-UAF1 inh: Inhibitors of USP1/UAF1: Primary Screen; Potency, µM (highest dose often 57.1 µM), actives largely listed as inhibitors; recombinant USP1/UAF1, Ub-Rhodamine cleavage fluorescence; 390,000 tested, 0.23% active; AID 743255, 2014; note: nearly all actives have a fitted effect of over 60% in size
# Target sequence (O94782 whole entry, looked up): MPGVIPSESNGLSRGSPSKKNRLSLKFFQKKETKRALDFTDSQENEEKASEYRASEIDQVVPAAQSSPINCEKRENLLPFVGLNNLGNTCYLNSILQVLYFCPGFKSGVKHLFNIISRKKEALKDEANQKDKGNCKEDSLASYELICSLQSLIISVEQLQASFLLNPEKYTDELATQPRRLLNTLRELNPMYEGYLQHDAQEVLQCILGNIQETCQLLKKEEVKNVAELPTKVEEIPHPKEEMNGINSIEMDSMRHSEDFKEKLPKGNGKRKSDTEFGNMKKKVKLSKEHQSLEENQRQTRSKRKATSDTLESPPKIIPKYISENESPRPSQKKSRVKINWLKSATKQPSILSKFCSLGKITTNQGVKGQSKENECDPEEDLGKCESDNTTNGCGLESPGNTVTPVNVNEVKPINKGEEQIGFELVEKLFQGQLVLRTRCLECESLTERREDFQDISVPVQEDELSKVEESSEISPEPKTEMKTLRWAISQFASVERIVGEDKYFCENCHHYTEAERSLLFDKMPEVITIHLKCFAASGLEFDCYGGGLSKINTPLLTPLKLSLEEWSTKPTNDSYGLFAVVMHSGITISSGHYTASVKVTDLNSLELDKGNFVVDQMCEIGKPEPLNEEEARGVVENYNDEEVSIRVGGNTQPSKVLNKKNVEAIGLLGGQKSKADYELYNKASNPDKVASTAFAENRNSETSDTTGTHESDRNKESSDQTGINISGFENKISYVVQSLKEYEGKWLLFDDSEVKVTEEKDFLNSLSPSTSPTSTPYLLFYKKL
#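 In this screen, compounds sit with the deubiquitinase complex (1nM) for 15 min at room temperature before Ub-Rho is added at 150nM final. Fluorescence rise is then followed for 6 reads every 60 seconds.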
# Tau ThT inhib: qHTS for Inhibitors of Tau Fibril Formation, Thioflavin T Binding. Microtubule-associated protein tau (Homo sapiens), P10636. recombinant tau K18 P301L, heparin-induced fibrillization, ThT fluorescence. Potency, µM (doses to about 57.4 µM), most hits filed as inhibitors. 270,000 tested, 2.1% active. AID 1460, 2008; note: nearly all actives have a fitted effect of over 55% in size
#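 Fibril formation assay: tau K18 P301L at 15 uM with trace Alexa 594 label, heparin inducer 20 uM, pH 7 sodium acetate buffer, 37 C for 6 hr; endpoint ThT signal.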
# Tau fluor counter: Counterscreen qHTS for Inhibitors of Tau Fibril Formation, Fluorescence Polarization | tau K18 P301L (four-repeat tau fragment) Alexa594 fluorescence, heparin fibrillization | Potency, µM (titrated, usually from 57.7 µM) | 280,000 tested, 0.93% active; note: nearly all actives have a fitted effect of over 55% in size
#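 Human K18 P301L tau (15 uM unlabeled plus 0.24 uM Alexa 594-labeled, final) in 100 mM sodium acetate pH 7 was mixed with compound and 20 uM heparin and incubated 6 hr at 37 C.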
# Hits are given with their value; i = inactive; ? = inconclusive; nt = no result shown; ! = a repeat was not active; [ ] = another dose, or the depositor's remark. Only some compounds are listed: those with a hit (about 2.3% of all), similar ones and a draw of the others. Unless noted, calls come from the whole dose curve; as a rule, active = well fitted curve in the direction sought with a large enough effect; inconclusive = small, poorly fitted or top-dose-only effect, or another doubt; inactive = no such curve, though single readings can be large; an effect the other way counts as inactive or inconclusive.
SMILES,Tau fibril FP,Coupling enz,USP1-UAF1 inh,Tau ThT inhib,Tau fluor counter
O=C1CSC(=S)N1N=Cc1c(O)ccc2ccccc12,nt,nt,i,nt,nt
COC(=O)c1c(C)sc(-c2c(-c3ccc4c(c3)OCCO4)[nH]c3[nH]c(=O)[nH]c(=O)c23)c1O,?,nt,i,?,20µM[quencher]
CCOc1ccc(NC(=O)CN2C(=O)CC(C)Sc3ccccc32)cc1 (configuration not stated),i,nt,i,i,i
Cc1ccc(N=Nc2c(N)[nH]n3c(=O)cc(-c4ccccc4)nc23)cc1,i,i,i,3.2µM,?
CC1(C)CC(=O)C2=C(C1)c1c(ccc3ccccc13)NC2c1cc([N+](=O)[O-])cc([N+](=O)[O-])c1O (configuration not stated),?,i,?,11µM,?
CCCCN(C)CCCNC(=O)c1cc(=O)[nH]c2ccc(S(=O)(=O)N3CCCCC3)cc12,i,nt,i,i,i
COc1ccc(C2C=C(c3ccc(Cl)cc3)Nc3nc(-c4ccc(Cl)cc4)nn32)cc1 (configuration not stated),i,nt,i,i,i
COc1ccc(N2C(=O)C(Cl)=C(N3CCCC3)C2=O)cc1,?,i,i,?,i
Cc1cccc2c1c1ccc3c(c1n2C)C(=O)C=CC3=O,8.9µM,i,i,3.5µM,4µM[quencher]
Cc1nnc(NC(=O)c2sc3nc(-c4cccs4)cc(C(F)(F)F)c3c2N)s1,i,i,i,13µM,i
Oc1ccc(Nc2nc(-c3ccc(O)cc3)cs2)cc1,i,i,i,6.3µM,14µM[quencher]
CC1(OC(=O)c2ccc(Cl)nc2)C(=O)C=C2C=C3CCCN3C=C2C1=O (configuration not stated),?,i,?,5µM,i[11.6 µM]
COc1cccc(N/C=C/C(=O)c2ccc(OC)c(OC)c2)c1,nt,i,i,nt,nt
CCc1cc(=O)oc2cc(OCC(=O)N3CCC(C(=O)O)CC3)ccc12,nt,-73,i,nt,nt
CC(C)c1ccc(NC(=O)C2CCCN2S(=O)(=O)c2ccc3nc(-c4ccccc4)[nH]c3c2)cc1 (configuration not stated),14µM,nt,i,i,11µM[quencher]
Cc1cccc(N2CCN(S(=O)(=O)c3ccc(F)c(C(=O)Nc4ccc(C(C)C)cc4)c3)CC2)c1C,?,nt,i,i,i
CN(C)c1ccc(C(CNC(=O)c2ccccc2)c2c[nH]c3ccccc23)cc1 (configuration not stated),?,i,i,?,14µM[quencher]
N=C1/C(=C\c2ccc(SCc3ccco3)o2)C(=O)N=C2SC=NN12,i,i,i,6.3µM,i
Cc1cc(O)c(C(C)C)cc1N=Nc1ccccc1C(=O)O,i,i,i,6.3µM,i
Cc1ccc(-c2ccccc2NC(=O)CCl)o1,i,-49.5,i,i,i
CCCOc1c(Cl)cc(C(=O)NC)cc1OC,i,i,i,i,i
O=c1c(-c2cc(O)c(O)c(O)c2)coc2cc(O)c(O)c(O)c12,7.1µM,-71,nt,3.5µM,?
O=C(Nc1nc(-c2ccc(F)cc2)cs1)c1cccc(N2C(=O)CCC2=O)c1,nt,i,i,nt,nt
COc1cccc(C(=O)Nc2ccc3nc(N4CCOCC4)cc(C)c3c2)c1,i,i,i,5µM,?
COc1ccc(-c2nc3ccc(C)cn3c2Nc2ccc3c(c2)OCO3)cc1,i,nt,i,?,?
SMILES,Tau fibril FP,Coupling enz,USP1-UAF1 inh,Tau ThT inhib,Tau fluor counter
O=C(N/N=C/c1c[nH]c2ccccc12)c1ccc2c(c1)OCCO2,i,i,i,?,?
COc1ccc(-c2ccc3c(N)c(C(=O)c4ccc(OC)c(OC)c4)sc3n2)cc1,i,i,i,?,?
Cc1cc(C)n(-c2nc3ccccc3nc2Nc2cc(C(=O)O)ccc2C)n1,i,nt,i,?,i
Cc1cccc(-n2c(C)cc(/C=C3\C(=N)N4N=C(CC(C)C)SC4=NC3=O)c2C)c1,?,i,i,i,i
O=c1cnc2cnc(Oc3cccc(Cl)c3)nc2n1C1CC1,nt,i,nt,nt,nt
Cc1c(-c2ccccc2)c(=O)oc2c(CN3CCN(C)CC3)c(O)ccc12,i,nt,?,i,i
C/C(=N/OC(=O)C1CC1)c1cc(-c2ccc(Cl)cc2)no1,i,i,i,i,i
CCCCOC(=O)C1=C(C)NC(=O)NC1c1ccc(OC)cc1 (configuration not stated),nt,i,i,nt,nt
Oc1nc(Nc2cccc(Cl)c2)sc1/C=C1\C=Nc2ccccc21,?,i,i,6.3µM,5µM[quencher]
COC(=O)CCC(=O)OC1(C)C(=O)C=C2C=C(C3CC3)N(Cc3ccc(OC)cc3)C=C2C1=O (configuration not stated),i[11.6 µM],-44.6!,?,?,i[11.6 µM]
O=C(c1csnn1)N1CCC2(CC1)CN(c1ccccn1)C2,nt,i,nt,nt,nt
CCOc1ccc(S(=O)(=O)NCc2ccccc2Cl)cc1C(N)=O,i,-37,i,i,i
O=C1SC(c2ccccc2)=N/C1=C/c1ccco1,i,i,i,?,i
CCOc1ccc(Nc2cc(Nc3ccccc3OCC)nc(C=C(C#N)C#N)n2)cc1,i,i,?,2.8µM,i
CC(C)=NNc1nc(-c2ccc(N3C(=O)CCC3=O)cc2)cs1,?,i,?,18µM,?
CC(C)(C)C(=O)C(Cl)C(=O)Nc1ccccc1 (configuration not stated),?,i,i,7.08µM,i
CN1CCN(NS(=O)(=O)c2cccs2)CC1,?,i,i,12.6µM,i
COc1cc2nc(N3CCN(C(=O)C4CCCO4)CC3)nc(N)c2cc1OC (configuration not stated),i,-49.7!,i,i,i
C=CCN(c1ccccc1OC)S(=O)(=O)c1cccc(C(=O)OCC(=O)c2c[nH]c3ccccc23)c1,16µM,i,i,i,?
CCOc1ccc(N(C)S(=O)(=O)c2ccc(C)c(C(=O)OCC(=O)c3c[nH]c4ccccc34)c2)cc1,8.9µM,i,i,i,?
O=[N+]([O-])c1cccc(OCCN2CCC(Cc3ccccc3)CC2)c1,nt,i,i,nt,nt
CN(C)c1ccc(C(=O)Nc2ccc(O)c3c(=O)cc(-c4ccccc4Cl)oc23)cc1,i,i,i,i,i
O=C(Nc1ccc(O)c2c(=O)cc(-c3ccccc3Cl)oc12)c1ccc(Br)cc1,i,i,nt,14µM,i
CCC(=O)OC1(C)C(=O)C=C2C=C(C3CC3)OC=C2C1=O (configuration not stated),i,i,i,i,i

# Source: PubChem
